Data: PubChem BioAssay (Tox21)
A number with no mark means an inactive call. Records with an inconclusive call do not appear. Where a call stands in place of a potency, no number is given. Calls of active or inactive are those of the source. Unless noted, the call rests on the fitted dose curve; in most records, active means well fitted inhibition curve with a large enough effect in the repeat runs (not every such curve was filed as active); inconclusive means weak or mixed curves; inactive means flat fitted curve, though single readings scatter.

test system: not listed separately; test: qHTS assay to identify small molecule agonists of the TGF-beta/Smad signaling pathway (AID 1346859; active means well fitted activation curve with a large enough effect in the signal ratio in the repeat runs, not every such curve was filed as active; the % refers to the signal ratio); details: SBE-bla HEK293T, TGF-beta/Smad beta-lactamase reporter, 5 h; series mostly up to 76.8 µM
How it was run: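 Screening used HEK 293T SBE-bla cells at 4,000/well. Test agents: 5 hr, 37 C. Detection: FRET substrate, 2 hr RT, then excitation 405 nm with emissions at 460 and 530 nm.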

Question: For `CC/C=C(\C)C=O`, which outcome is on record?
Answer: Its outcome is “inactive”.

Question: For `O=C(NCc1ncc(C(F)(F)F)cc1Cl)c1c(Cl)cccc1Cl`, which outcome is on record?
Answer: Its outcome is “inactive”.

Question: Which outcome does the source give for `O=c1cc[nH]cc1` here?
Answer: Its outcome is “inactive”.

Question: With `CN1CCN(CCCN2c3ccccc3Sc3ccc(Cl)cc32)CC1` as the compound, how does the outcome read?
Answer: The outcome was “inactive”.

Question: Which outcome does the source give for `CCOc1nc(F)cc2nc(S(=O)(=O)Nc3c(Cl)cccc3C(=O)OC)nn12` here?
Answer: Its outcome is “inactive”.

Question: Which activation does the source give for `CCCCCCCCCCCCS(=O)(=O)Cl` here?
Answer: Its activation is 8.04% [at 15.8 µM].

Question: With `CCN(CCC#N)c1ccc(N=Nc2ccc([N+](=O)[O-])cc2)cc1` as the compound, how does the outcome read?
Answer: The outcome was “inactive”.

Question: For `CC(C)C(=O)C(C)C`, which outcome is on record?
Answer: The outcome was “inactive”.

Question: Which outcome does the source give for `CCN(CC)c1ccc2c(c1)Oc1cc(N(CC)CC)ccc1C21OC(=O)c2ccccc21` here?
Answer: Its outcome is “inactive”.

Question: With `[Cl][Eu]([Cl])[Cl]` as the compound, how does the outcome read?
Answer: The outcome was “inactive”.

Question: For `N#CCCOCCC#N`, which outcome is on record?
Answer: Its outcome is “inactive”.

Question: With `Oc1cccc2c(O)cccc12` as the compound, how does the outcome read?
Answer: The outcome was “inactive”.

Question: For `Nc1ccc(F)c([N+](=O)[O-])c1`, which outcome is on record?
Answer: The outcome was “inactive”.

Question: With `CC(=O)CC(N)=O` as the compound, how does the outcome read?
Answer: The outcome was “inactive”.

Question: With `CCSCC` as the compound, how does the outcome read?
Answer: The outcome was “inactive”.

Question: Which activation does the source give for `C=CC(=O)OCCOC1C2CCC1C1CC=CC12` (centres undefined) here?
Answer: The activation was -4.69% [at 15.8 µM].

Question: With `C=CC(=O)O[C@H]1C[C@@H]2CC[C@@]1(C)C2(C)C` as the compound, how does the outcome read?
Answer: The outcome was “inactive”.

Question: For `O=C1OC(=O)c2cc(-c3ccc4c(c3)C(=O)OC4=O)ccc21`, which outcome is on record?
Answer: Its outcome is “inactive”.

Question: For `C=C[Si](C)(C)Cl`, which activation is on record?
Answer: Its activation is 0.312% [at 6.97 µM].

Question: With `CCC(C)(C)c1ccc(CC(C)CN2C[C@@H](C)O[C@@H](C)C2)cc1` (some centres undefined) as the compound, how does the outcome read?
Answer: Its outcome is “inactive”.

Question: With `O=[N+]([O-])c1ccc(CO)cc1` as the compound, how does the outcome read?
Answer: The outcome was “inactive”.

Question: With `CC(CC(C)(C)C)CC(C)(C)CC(C)(C)C` (centres undefined) as the compound, how does the outcome read?
Answer: Its outcome is “inactive”.

Question: With `O=C(O)C[C@H](O)C[C@H](O)/C=C/c1c(C2CC2)nc2ccccc2c1-c1ccc(F)cc1` as the compound, how does the activation read?
Answer: The activation was -0.423% [at 15.8 µM].

Question: For `CCN(CC)c1ccc(N=Nc2ccccc2)cc1`, which outcome is on record?
Answer: Its outcome is “inactive”.

target: Thyrotropin-releasing hormone receptor (Homo sapiens) (UniProt P34981); test: qHTS assay to identify small molecule antagonists of the thyrotropin-releasing hormone receptor (TRHR) signaling pathway (AID 1346877); details: TRHR-HEK293, TRH-induced calcium fluorescence, antagonist mode; series mostly up to 51.3 µM
How it was run: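 Screening used HEK293 cells engineered with TRHR, with a brief 5 min room-temperature compound exposure preceding addition of TRH to 1 nM. The read-out was kinetic calcium-dye fluorescence, concentration-response from 15 doses in triplicate.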

Thyrotropin-releasing hormone receptor (Homo sapiens), sequence (P34981 whole entry, looked up): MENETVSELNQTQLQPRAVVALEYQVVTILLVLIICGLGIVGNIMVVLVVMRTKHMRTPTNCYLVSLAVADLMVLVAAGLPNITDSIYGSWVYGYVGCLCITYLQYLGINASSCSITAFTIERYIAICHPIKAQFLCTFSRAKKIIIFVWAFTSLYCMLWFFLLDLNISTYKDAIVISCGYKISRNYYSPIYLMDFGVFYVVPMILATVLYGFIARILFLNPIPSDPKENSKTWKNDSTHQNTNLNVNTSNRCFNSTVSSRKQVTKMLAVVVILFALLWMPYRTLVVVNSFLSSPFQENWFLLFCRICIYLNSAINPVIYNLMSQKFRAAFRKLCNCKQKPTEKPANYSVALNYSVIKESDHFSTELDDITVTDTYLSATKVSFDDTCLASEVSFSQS

Question: With `CC/C=C(\C)C=O` as the compound, how does the Potency read?
Answer: The Potency was “inactive”.

Question: With `O=C(O)CN(CCCN(CC(=O)O)CC(=O)O)CC(=O)O` as the compound, how does the activity, negative = inhibition read?
Answer: Its activity, negative = inhibition is -1.06% [at 10.5 µM].

Question: Which Potency does the source give for `O=C(NCc1ncc(C(F)(F)F)cc1Cl)c1c(Cl)cccc1Cl` here?
Answer: The Potency was “inactive”.

Question: Which Potency does the source give for `O=c1cc[nH]cc1` here?
Answer: Its Potency is “inactive”.

Question: With `CCOc1nc(F)cc2nc(S(=O)(=O)Nc3c(Cl)cccc3C(=O)OC)nn12` as the compound, how does the Potency read?
Answer: Its Potency is “inactive”.

Question: For `Cn1ccnc1`, which Potency is on record?
Answer: Its Potency is “inactive”.

Question: Which activity, negative = inhibition does the source give for `CCCCCCCCCCCCS(=O)(=O)Cl` here?
Answer: Its activity, negative = inhibition is -4.31% [at 10.5 µM].

Question: For `CCN(CCC#N)c1ccc(N=Nc2ccc([N+](=O)[O-])cc2)cc1`, which Potency is on record?
Answer: The Potency was “inactive”.

Question: For `CCN(CC)c1ccc2c(c1)Oc1cc(N(CC)CC)ccc1C21OC(=O)c2ccccc21`, which Potency is on record?
Answer: Its Potency is “inactive”.

Question: For `Cc1cc(Br)ccc1NC(=O)CCl`, which Potency is on record?
Answer: Its Potency is “inactive”.

Question: Which Potency does the source give for `N#Cc1nc(Cl)c(Cl)c(Cl)c1Cl` here?
Answer: The Potency was “inactive”.

Question: Which Potency does the source give for `[Cl][Eu]([Cl])[Cl]` here?
Answer: The Potency was “inactive”.

Question: Which Potency does the source give for `COc1cc(/C=C/C(=O)CC(=O)/C=C/c2ccc(O)c(OC)c2)ccc1O` here?
Answer: Its Potency is “inactive”.

Question: For `N#CCCOCCC#N`, which Potency is on record?
Answer: The Potency was “inactive”.

Question: For `Oc1cccc2c(O)cccc12`, which Potency is on record?
Answer: The Potency was “inactive”.

Question: Which Potency does the source give for `Nc1ccc(F)c([N+](=O)[O-])c1` here?
Answer: The Potency was “inactive”.

Question: With `CC(=O)CC(N)=O` as the compound, how does the Potency read?
Answer: The Potency was “inactive”.

Question: With `Oc1ccc(C2(c3ccc(O)c(C4CCCCC4)c3)CCCCC2)cc1C1CCCCC1` as the compound, how does the Potency read?
Answer: Its Potency is “inactive”.

Question: With `CCSCC` as the compound, how does the Potency read?
Answer: Its Potency is “inactive”.

Question: For `C=CC(=O)OCCOC1C2CCC1C1CC=CC12` (centres undefined), which activity, negative = inhibition is on record?
Answer: Its activity, negative = inhibition is 0.809% [at 10.5 µM].

Question: With `CC(C=O)c1ccccc1` (centres undefined) as the compound, how does the Potency read?
Answer: The Potency was “inactive”.

Question: For `CCCC(C)C=O` (centres undefined), which Potency is on record?
Answer: The Potency was “inactive”.

Question: Which Potency does the source give for `C=CC(=O)O[C@H]1C[C@@H]2CC[C@@]1(C)C2(C)C` here?
Answer: Its Potency is “inactive”.

Question: For `O=C1OC(=O)c2cc(-c3ccc4c(c3)C(=O)OC4=O)ccc21`, which Potency is on record?
Answer: The Potency was “inactive”.

Question: For `CCCCCCCCCCCCCCCCCCNC(=O)OC1CCN(C(=O)OC[C@H](COC(=O)N(Cc2cccc[n+]2CC)C(=O)c2ccccc2OC)OC)CC1`, which Potency is on record?
Answer: The Potency was “inactive”.

Question: For `C=C[Si](C)(C)Cl`, which activity, negative = inhibition is on record?
Answer: Its activity, negative = inhibition is 2.56% [at 4.65 µM].

Question: Which Potency does the source give for `CCC(C)(C)c1ccc(CC(C)CN2C[C@@H](C)O[C@@H](C)C2)cc1` (some centres undefined) here?
Answer: Its Potency is “inactive”.

Question: For `Cc1ccc2nc(-c3ccc(N)cc3)sc2c1S(=O)(=O)O`, which Potency is on record?
Answer: Its Potency is “inactive”.

Question: With `O=[N+]([O-])c1ccc(CO)cc1` as the compound, how does the Potency read?
Answer: Its Potency is “inactive”.

Question: With `CC(CC(C)(C)C)CC(C)(C)CC(C)(C)C` (centres undefined) as the compound, how does the Potency read?
Answer: Its Potency is “inactive”.

Question: Which activity, negative = inhibition does the source give for `O=C(O)C[C@H](O)C[C@H](O)/C=C/c1c(C2CC2)nc2ccccc2c1-c1ccc(F)cc1` here?
Answer: The activity, negative = inhibition was 1.91% [at 10.5 µM].

Question: With `C=Cc1ccncc1` as the compound, how does the Potency read?
Answer: The Potency was “inactive”.

target: Thyrotropin-releasing hormone receptor (Homo sapiens) (UniProt P34981); test: qHTS assay to identify small molecule agonists of the thyrotropin-releasing hormone receptor (TRHR) signaling pathway (AID 1346891; calls by dose curve; further: potency means the concentration at half of the fitted maximal effect); details: TRHR-HEK293 calcium fluorescence, agonist mode; series mostly up to 57.6 µM
How it was run: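 Readout was intracellular calcium fluorescence in TRHR-Hek293 cells. Cells were incubated 18 h, dye-loaded 2 h at 37 °C, and treated with compound in agonist mode.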

Question: Which Potency does the source give for `CC/C=C(\C)C=O` here?
Answer: Its Potency is “inactive”.

Question: Which Potency does the source give for `O=C(NCc1ncc(C(F)(F)F)cc1Cl)c1c(Cl)cccc1Cl` here?
Answer: The Potency was “inactive”.

Question: For `CCOc1nc(F)cc2nc(S(=O)(=O)Nc3c(Cl)cccc3C(=O)OC)nn12`, which Potency is on record?
Answer: The Potency was “inactive”.

Question: Which Potency does the source give for `Cn1ccnc1` here?
Answer: Its Potency is “inactive”.

Question: For `CCN(CC)c1ccc2c(c1)Oc1cc(N(CC)CC)ccc1C21OC(=O)c2ccccc21`, which Potency is on record?
Answer: The Potency was 15.1 µM (active).

Question: Which Potency does the source give for `Cc1cc(Br)ccc1NC(=O)CCl` here?
Answer: Its Potency is “inactive”.

Question: For `N#Cc1nc(Cl)c(Cl)c(Cl)c1Cl`, which Potency is on record?
Answer: Its Potency is “inactive”.

Question: For `[Cl][Eu]([Cl])[Cl]`, which Potency is on record?
Answer: Its Potency is “inactive”.

Question: With `N#CCCOCCC#N` as the compound, how does the Potency read?
Answer: Its Potency is “inactive”.

Question: For `Oc1cccc2c(O)cccc12`, which Potency is on record?
Answer: The Potency was “inactive”.

Question: For `Nc1ccc(F)c([N+](=O)[O-])c1`, which Potency is on record?
Answer: The Potency was “inactive”.

Question: For `CC(=O)CC(N)=O`, which Potency is on record?
Answer: The Potency was “inactive”.

Question: Which Potency does the source give for `CC(C=O)c1ccccc1` (centres undefined) here?
Answer: The Potency was “inactive”.

Question: Which Potency does the source give for `CCCC(C)C=O` (centres undefined) here?
Answer: Its Potency is “inactive”.

Question: Which Potency does the source give for `C=CC(=O)O[C@H]1C[C@@H]2CC[C@@]1(C)C2(C)C` here?
Answer: The Potency was “inactive”.

Question: With `O=C1OC(=O)c2cc(-c3ccc4c(c3)C(=O)OC4=O)ccc21` as the compound, how does the Potency read?
Answer: Its Potency is “inactive”.

Question: Which Potency does the source give for `CCCCCCCCCCCCCCCCCCNC(=O)OC1CCN(C(=O)OC[C@H](COC(=O)N(Cc2cccc[n+]2CC)C(=O)c2ccccc2OC)OC)CC1` here?
Answer: The Potency was “inactive”.

Question: For `C=C[Si](C)(C)Cl`, which activation is on record?
Answer: The activation was 0.0082% [at 5.23 µM].

Question: For `Cc1ccc2nc(-c3ccc(N)cc3)sc2c1S(=O)(=O)O`, which Potency is on record?
Answer: Its Potency is “inactive”.

Question: For `O=[N+]([O-])c1ccc(CO)cc1`, which Potency is on record?
Answer: Its Potency is “inactive”.

Question: With `CC(CC(C)(C)C)CC(C)(C)CC(C)(C)C` (centres undefined) as the compound, how does the Potency read?
Answer: The Potency was “inactive”.

Question: For `O=C(O)C[C@H](O)C[C@H](O)/C=C/c1c(C2CC2)nc2ccccc2c1-c1ccc(F)cc1`, which activation is on record?
Answer: The activation was -0.474% [at 11.8 µM].

Question: With `C=Cc1ccncc1` as the compound, how does the Potency read?
Answer: The Potency was “inactive”.
